Screens from PubChem.
Compounds with a hit are over-represented: about 4% of the library has one in this group of screens.
Shn3 3UTR inh: reduces Shn3 3'UTR luciferase signal in osteoblasts; Clone20 osteoblast Shn3 3'UTR firefly luciferase, 24 h; inhibition, % at 12.5 µM; hit rate 0.52% among 360,000;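 active = mean inhibition of at least 75% with every replicate also reaching 75%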
Mdm2-MdmX inh: inhibitors of human Mdm2/MdmX interaction | SaOS-2 split-luciferase Mdm2/MdmX complementation, luminescence | inhibition, % at 8 µM | hit rate 3% among 330,000 | AID 485346;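 active = inhibition of at least 50% at 8 µM in the primary screen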
Target sequence (O15151 whole entry, looked up): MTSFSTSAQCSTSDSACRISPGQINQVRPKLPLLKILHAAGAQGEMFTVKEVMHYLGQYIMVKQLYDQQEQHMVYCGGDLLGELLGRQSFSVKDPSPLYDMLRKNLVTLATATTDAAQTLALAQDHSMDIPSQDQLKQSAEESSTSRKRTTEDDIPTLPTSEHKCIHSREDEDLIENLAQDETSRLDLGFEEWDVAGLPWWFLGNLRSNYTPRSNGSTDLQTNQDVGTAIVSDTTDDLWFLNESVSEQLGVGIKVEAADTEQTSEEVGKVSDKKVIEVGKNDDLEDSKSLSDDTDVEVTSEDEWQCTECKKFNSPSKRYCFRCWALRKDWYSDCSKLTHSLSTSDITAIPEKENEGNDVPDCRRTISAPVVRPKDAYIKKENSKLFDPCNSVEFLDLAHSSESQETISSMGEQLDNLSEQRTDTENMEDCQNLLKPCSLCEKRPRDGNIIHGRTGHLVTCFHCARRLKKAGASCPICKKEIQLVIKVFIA
Target sequence (Q00987 whole entry, looked up): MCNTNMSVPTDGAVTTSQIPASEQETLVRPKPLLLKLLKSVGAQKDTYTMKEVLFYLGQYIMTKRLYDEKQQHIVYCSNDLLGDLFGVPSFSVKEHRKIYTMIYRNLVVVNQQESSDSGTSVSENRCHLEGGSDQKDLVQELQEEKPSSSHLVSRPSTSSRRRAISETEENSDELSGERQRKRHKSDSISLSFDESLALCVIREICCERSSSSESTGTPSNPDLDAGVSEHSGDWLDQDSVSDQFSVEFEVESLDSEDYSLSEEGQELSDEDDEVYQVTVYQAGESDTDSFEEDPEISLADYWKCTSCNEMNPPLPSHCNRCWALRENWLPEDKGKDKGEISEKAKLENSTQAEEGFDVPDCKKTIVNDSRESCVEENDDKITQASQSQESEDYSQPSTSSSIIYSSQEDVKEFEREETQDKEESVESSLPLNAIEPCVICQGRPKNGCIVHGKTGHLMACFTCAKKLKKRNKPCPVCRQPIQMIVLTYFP
Gli-Sufu antag: blocks Gli-Sufu signaling in a luciferase reporter | Sufu-KO-LIGHT fibroblasts, Gli luciferase reporter luminescence | inhibition, % at 5 µM | hit rate 0.74% among 340,000;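 active = inhibition above about 55%, limit read from the data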
PAX8 inh HTS: lowers PAX8-driven luciferase in RMG-I cells; hit rate 1.2% among 360,000; RMG-I TPO-luciferase reporter, SteadyGlo, 24 h; inhibition, % at 12.6 µM;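 active = mean replicate inhibition at least 60% with every replicate also reaching 60%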;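 also: luciferase light reporting Pax8 driven TPO promoter activity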
CSC inhib: blocks cancer stem cells. cancer stem cell-like cells viability, luminescence. inhibition, % at 7.5 µM. hit rate 1.1% among 300,000; in the data active = inhibition above about 75%; tested in HMLE shEcad cells
Beta cell apopt: blocks beta cell apoptosis | INS-1E cytokine-induced death, ATP luminescence, 48 h; percent of positive-control rescue, neutral wells zero | hit rate 0.8% among 300,000 | AID 435005 | protection from apoptosis, % (no concentration beside the values);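 active = Every replicate reaches about 75%, or at least half do and their mean reaches it too, limit read from the data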;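 also: higher means more ATP so stronger rescue from cytokine killing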
Mdm2 MdmX conf: confirmation of human Mdm2/MdmX interaction inhibitors | shares compounds with Mdm2-MdmX inh | Mdm2-MdmX binding, luminescent assay | inhibition, % at 8 µM | hit rate 55% among 10,000 | AID 489028; in the data active = inhibition above about 40%
FLuc counter: counter-screen for Mdm2/MdmX inhibitors: full-length luciferase; SaOS-2 full-length luciferase counterscreen, luminescence; inhibition, % at 8 µM; hit rate 77% among 6,200; AID 504607; shares compounds with Mdm2-MdmX inh;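 active = mean inhibition at 8 µM reaching about 37%, which flags the compound as non-specific, limit read from the data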;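 also: p53-null SaOS-2 cells with luciferase driven by a doxycycline-inducible promoter; compound on cells about two nights before reading with doxycycline added after day one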
A number is an active result; – = inactive; · = not tested or not shown; ! = not confirmed by another sample.

SMILES | Shn3 3UTR inh | Mdm2-MdmX inh | Gli-Sufu antag | PAX8 inh HTS | CSC inhib | Beta cell apopt | Mdm2 MdmX conf | FLuc counter
COc1ccc(Cl)cc1NC(=O)CN(C)CC(=O)N1CC(=O)Nc2ccccc21 | – | – | – | – | · | – | · | ·
Cc1cc(-c2ccc([N+](=O)[O-])cc2)nc2ccccc12 | – | – | – | – | – | – | · | ·
O=C(Nc1cccc(-c2csc(Nc3ccccc3)n2)c1)c1cc([N+](=O)[O-])cc(C(F)(F)F)c1 | – | – | – | – | – | – | · | ·
CCOc1ccc(CCN2C(=O)C(=O)N([C@H](CCCN(C)Cc3ccccc3)CNCc3ccccc3)C[C@@H]2C(C)C)cc1 | · | 66 | · | · | · | · | 56 | 58
COc1ccc(-c2ccc([C@H]3[C@@H](CO)N4C(=O)CN(Cc5ccccc5)C[C@@H]34)cc2)cc1 | · | · | · | – | · | · | · | ·
COc1cccc(S(=O)(=O)N[C@@H]2CC[C@H](CC(=O)NCc3ccc(F)cc3)O[C@@H]2CO)c1 | · | · | · | – | · | · | · | ·
CCNC(=O)C[C@H]1CC[C@H](NC(=O)C2CCOCC2)[C@H](CO)O1 | · | · | · | – | · | · | · | ·
COC(=O)c1cc(NC(=O)/C=C/c2ccc3c(c2)OCO3)cc(C(=O)OC)c1 | – | 67 | – | · | – | – | – | 102
CC(=O)O[C@@]12CO[C@@H]1C[C@H](O)[C@@]1(C)C(=O)[C@H](O)C3=C(C)[C@@H](OC(=O)[C@H](O)[C@@H](NC(=O)OC(C)(C)C)c4ccccc4)C[C@](O)([C@@H](OC(=O)c4ccccc4)[C@H]21)C3(C)C | · | 55.8 | · | · | – | · | 62.0 | 52.6
CC(C)Cn1c(CNC(=O)c2ccccc2)nc2ccccc21 | – | – | – | – | – | – | · | ·
O=C1CCCCC1Sc1nnc(-c2ccc3c(c2)OCO3)o1 (stereo unspecified) | – | 73 | – | – | – | – | 69 | 90
COCC(=O)N(C)C[C@@H]1Oc2ncc(-c3ccc(C#N)cc3)cc2C(=O)N([C@H](C)CO)C[C@H]1C | · | · | · | – | · | · | · | ·
COc1ccccc1N(CC(O)Cn1c2ccccc2c2ccccc21)S(=O)(=O)c1ccccc1 (stereo unspecified) | – | – | – | – | – | – | · | ·
CCOc1ccc(-n2c(SCC(=O)Nc3ccccc3CC)nc3n[nH]c(C)c3c2=N)cc1 | · | – | · | – | – | – | · | ·
Cc1cccn2c(=O)c3cc(C(=O)NCc4ccco4)c(=N)n(CCc4ccccc4)c3nc12 | – | – | – | – | · | · | · | ·
COc1ccc(-c2cn(CC[C@@H]3CC[C@H](NC(=O)NC(C)C)[C@@H](CO)O3)nn2)cc1 | · | · | · | – | · | · | · | ·
CCCc1nn2c(=O)cc(COc3ccc(NC(=O)c4ccco4)cc3)nc2s1 | – | 74.1 | – | – | – | – | – | ·
O=C(CCl)N1c2ccccc2CCc2ccccc21 | – | 100 | · | – | – | – | 50 | –
CC(=O)OCCCNc1cc(Sc2nc3ccccc3s2)c2nonc2c1[N+](=O)[O-] | 101 | 100 | – | · | 76 | – | 77 | 52
O=C(CC1C[C@H](C(=O)N2CCCCC2)[C@@]2(CCc3ccccc3)c3[nH]c4ccccc4c3CCN2C1=O)NCCC1=CCCCC1 (stereo partly specified) | – | 79 | – | – | · | – | – | ·
CCc1ccn2cc(-c3ccc4c(c3)OCO4)nc2c1 | – | 62 | – | 80 | 78 | – | 53 | 92
CCCNC(=O)N1C[C@H](O)COC[C@H]2O[C@@H](CC(=O)O)CC[C@@H]21 | · | · | · | – | · | · | · | ·
CCn1cc([N+](=O)[O-])c(C(=O)N2N=C(c3ccc(OC)cc3OC)CC2c2ccccc2O)n1 (stereo unspecified) | – | – | – | – | – | · | · | ·
CCOc1ccc(-c2c(C(=O)N/N=C(\C)c3cccnc3)nnn2-c2nonc2N)cc1 | – | 64 | – | – | – | – | – | ·
Cc1ccsc1-c1nc(C(N)=O)c2[nH]c(=O)n(-c3ccc(Cl)cc3)c2n1 | – | 97 | – | – | – | – | – | ·
SMILES | Shn3 3UTR inh | Mdm2-MdmX inh | Gli-Sufu antag | PAX8 inh HTS | CSC inhib | Beta cell apopt | Mdm2 MdmX conf | FLuc counter
COCc1ccc(O)c2ncccc12 | – | 59.8 | – | · | – | 91.4 | – | 58.9
C[C@H](CO)N1C[C@H](C)[C@@H](CN(C)C(=O)Nc2ccc(C(F)(F)F)cc2)Oc2ccc(NC(=O)Nc3ccc(F)cc3)cc2CC1=O | · | · | · | – | · | · | · | ·
C=CC[C@H](CC(=O)N(CCO)Cc1ccccc1)C(=O)N[C@@H](COC(=O)[C@@H](CC=C)Cc1ccc(F)cc1)Cc1c[nH]c2ccccc12 | – | 91 | – | 69 | – | – | – | ·
COc1cccc(NC(=O)CN(C)C(=O)c2cc(-c3ccc(F)cc3)nc3ccccc23)c1 | – | 62 | – | · | – | – | – | ·
CN(C)CC(=O)Nc1ccc2c(c1)[C@@H]1C[C@H](CC(=O)NCc3cc(F)ccc3F)O[C@@H](CO)[C@@H]1O2 | · | · | · | – | · | · | · | ·
CNC[C@H]1OCCCC[C@H](C)Oc2ccc(NS(=O)(=O)c3cccs3)cc2C(=O)N([C@H](C)CO)C[C@@H]1C | · | · | · | – | · | · | · | ·
COc1ccc(-c2nnc(Sc3nc4ccccc4o3)c3ccccc23)cc1 | – | 66 | – | · | – | – | 42 | 68
C[C@H]1CN([C@@H](C)CO)C(=O)c2cc(NC(=O)Nc3ccc(C(F)(F)F)cc3)ccc2O[C@@H]1CN(C)S(C)(=O)=O | · | · | · | – | · | · | · | ·
Cc1ccccc1C(=O)N1CCN(c2ccc(NC(=O)c3ccc([N+](=O)[O-])o3)cc2)CC1 | 99.4 | 71.8 | – | – | 90.9 | – | 76.0 | 90.5
COC(=O)C1=C(C)N(Cc2ccccc2)C(=NCCc2c[nH]c3ccccc23)N[C@H]1c1cccc(F)c1 | 97.5 | 98.4 | – | – | 122.9 | – | 50.6 | 55.6
C[C@H](CO)N1C[C@H](C)[C@H](CN(C)C(=O)Nc2ccc(C(F)(F)F)cc2)OCCCC[C@H](C)Oc2ccc(NC(=O)Nc3ccc4c(c3)OCO4)cc2C1=O | · | · | · | – | · | · | · | ·
Cn1cccc1/C=N/NC(=O)c1sc2cc(Cl)ccc2c1Cl | · | 73.5 | · | · | – | – | – | 47.7
CCC(=O)N1[C@H](CO)[C@H]2c3ccccc3N(C(=O)c3cnccn3)C[C@H]21 | · | · | · | – | · | · | · | ·
N#C[C@H]1[C@H](c2ccc(C3=CCCC3)cc2)[C@H](CO)N1C(=O)C1CC1 | · | · | · | – | · | · | · | ·
CCCNC(=O)N1[C@@H](CO)[C@@H](c2ccc(C3=CCCC3)cc2)[C@@H]1CNC(C)=O | · | · | · | – | · | · | · | ·
CC(C)(C)C(=O)NC(=S)NNC(=O)c1ccc(-c2ccccc2)cc1 | 94.5 | 57.3 | – | · | 90.9 | 76.0 | 45.6 | –
C[C@@H]1CN([C@@H](C)CO)C(=O)c2cc(NC(=O)C3CC3)ccc2O[C@@H]1CN(C)S(C)(=O)=O | · | · | · | – | · | · | · | ·
CCOC(=O)c1c(NC(=O)c2cc(-c3cccc(O)c3)on2)sc(C(C)=O)c1C | – | 74.6 | – | – | – | · | – | ·
N#CCSc1nc2ccccc2c2nc3ccccc3n12 | – | 87 | – | – | 85 | 103 | 63 | 87
CCc1nc(SCC(=O)N2c3ccccc3CC2C)c2c(C)c(C)sc2n1 (stereo unspecified) | – | 98 | – | · | – | – | 93 | 53
CCOc1ccc(-n2c(SCC(=O)Nc3ccc(Br)cc3)nc3n[nH]c(C)c3c2=N)cc1 | – | 52.8 | – | – | · | – | 41.4 | 66.6
COc1cc(NC(=O)c2cc(-c3ccccc3)nc3c2cnn3C(C)C)cc(OC)c1OC | – | 63 | – | · | – | – | – | ·
Cc1ccc(Sc2ccc(NC(=O)CCl)cc2)cc1C | – | 81 | – | – | – | – | – | ·
C(=N\Nc1nc2ccccc2[nH]1)/c1cccc2nccnc12 | – | 74 | – | – | – | – | 65 | –
C[C@@H]1CN([C@H](C)CO)C(=O)c2cccc(NC(=O)Nc3ccccc3)c2O[C@@H]1CN(C)C | · | · | · | – | · | · | · | ·
